Most compounds without a hit are left out; they make up all but 2.2% or so of the library.
hiPSC survival – increases survival of single human iPS cells. hiPSC single-cell survival, ATPlite luminescence; 100% = ROCK inhibitor wells, 0% = DMSO. survival enhancement, % at 20 µM. 360,000 tested, 0.044% active. AID 602274; in the data active = survival enhancement above about 18%;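 also: cells exposed to compounds for 16 hours before the ATP read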
beta cell repl – inducers of beta-cell replication in MIN6 cells. AID 2380. 330,000 tested, 0.29% active. proliferation, % at 10 µM. MIN6 cells proliferation, ATPlite luminescence, 48 h; cells starved in 0.2% serum; 100% = growth in 10% serum;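 active = compounds whose signal lies at least 3.5 SD above the mean of all wells on their plate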;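 also: 0% = DMSO-treated cells in low-serum medium and 100% = 10% serum control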
H9c2 protect – myocardial damage modulation in H9c2 cells; H9c2 cardiomyocytes, H2O2 injury protection, ATPLite, 2 h; 360,000 tested, 0.63% active; protection from H2O2 cell death, % at 20 µM;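 active = compounds giving at least 50% protection of heart cells from peroxide-induced death in the single-dose screen, raw or plate-pattern-corrected value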;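 also: 0% = DMSO wells with peroxide and 100% = DMSO wells without peroxide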
ABCB6 inh MLPCN – inhibitors of human ABC transporter ABCB6 | AID 602162 | Q9NP58 | fluorescence ratio to DMSO, % at 10 µM | K562-ABCB6 porphyrin accumulation, flow cytometry, 1 h; stronger effect = lower value | 360,000 tested, 0.19% active;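 active = fluorescence ratio to DMSO below 75%, the collection mean minus 3 SD; inconclusive = too few cells collected in the well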;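 also: signal is porphyrin accumulated inside mitochondria; 100% equals median channel fluorescence of DMSO control wells; lower ratio means ABCB6 inhibition with less porphyrin fluorescence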
Target sequence (Q9NP58 whole entry, looked up): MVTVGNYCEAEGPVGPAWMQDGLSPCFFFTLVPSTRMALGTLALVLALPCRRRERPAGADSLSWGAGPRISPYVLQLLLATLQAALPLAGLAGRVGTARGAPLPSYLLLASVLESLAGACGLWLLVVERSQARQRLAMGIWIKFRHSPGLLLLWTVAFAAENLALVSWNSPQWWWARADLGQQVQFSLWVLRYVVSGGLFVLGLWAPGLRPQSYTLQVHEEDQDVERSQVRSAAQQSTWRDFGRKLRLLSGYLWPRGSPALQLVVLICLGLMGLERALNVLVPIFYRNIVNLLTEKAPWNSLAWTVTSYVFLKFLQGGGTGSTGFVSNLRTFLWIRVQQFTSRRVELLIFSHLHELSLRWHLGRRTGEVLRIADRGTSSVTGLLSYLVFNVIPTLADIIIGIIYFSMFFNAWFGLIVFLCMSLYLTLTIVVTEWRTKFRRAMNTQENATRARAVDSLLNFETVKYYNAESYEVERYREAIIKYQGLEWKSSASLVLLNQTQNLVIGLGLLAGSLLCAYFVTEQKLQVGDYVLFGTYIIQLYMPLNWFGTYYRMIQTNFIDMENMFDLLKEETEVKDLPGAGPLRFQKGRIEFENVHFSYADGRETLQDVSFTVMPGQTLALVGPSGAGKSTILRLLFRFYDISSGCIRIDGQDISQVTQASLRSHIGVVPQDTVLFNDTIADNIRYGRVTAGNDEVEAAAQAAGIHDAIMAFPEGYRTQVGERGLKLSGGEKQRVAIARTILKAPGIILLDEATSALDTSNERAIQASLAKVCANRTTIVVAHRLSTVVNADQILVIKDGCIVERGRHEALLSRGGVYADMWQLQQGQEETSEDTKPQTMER
Myeloid diff 2 – myeloid differentiation induction | ER-HoxA9 myeloid progenitors, lysozyme-GFP differentiation, flow cytometry | calls only at 10 µM | 360,000 tested, 1% active;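 active = normalized GFP-positive differentiation at or above the plate's own cutoff, the solvent-only control mean plus 3 SD; inconclusive = no clear call, values can overlap the other calls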;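 also: cells exposed to compound for four days before flow analysis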
Numbers without * were called inactive; i = inactive; ? = inconclusive; . = no result shown; + = active, no number.

SMILES	hiPSC survival	beta cell repl	H9c2 protect	ABCB6 inh MLPCN	Myeloid diff 2
Cc1ccc(-c2cn3nc(-c4ccccc4)c(-c4ccccc4)nc3n2)cc1	0	-2	2	187	+
Cc1ccccc1C(C(=O)NCc1ccccc1)N(Cc1ccco1)C(=O)c1ccccn1 (centres undefined)	-2	6	51*	96	i
O=C(Nc1cccc(C(F)(F)F)c1)C1Cc2c(-c3cccc(F)c3)ccnc2O1 (centres undefined)	-2	.	-3	93	i
COc1cc(OC)cc(C(=O)NC(=S)Nc2ccc3c4c(cccc24)CC3)c1	2	0	-3	126	+
O=C(Nc1ccc(N2CCN(C(=O)c3cccs3)CC2)cc1)c1ccccc1F	0	0	-2	92	+
CCCC(=O)Nc1ccc2c(c1)nc(CN1CCN(C(C)=O)CC1)n2C	-2	-2	5	91	i
Cn1c(=O)[nH]c(=O)c2c1nc(N1CCCC1)n2CC(O)COc1ccccc1 (centres undefined)	-2	-2	13	98	i
CC(=O)Nc1ccc(C(=O)NNC(=O)CCc2ccccc2)cc1	-1	-1	7	99	i
O=C(O)c1cccc(NC(=O)C2C3C=CC(C3)C2C(=O)O)c1 (centres undefined)	6	0	0	97	i
Cc1ccc(Nc2ncnc3sc(C)c(C)c23)cc1C	6	0	-5	95	+
COc1ccccc1NS(=O)(=O)c1ccc(C(=O)N2CCCC(C(F)(F)F)C2)cc1 (centres undefined)	0	0	-4	93	i
CCOc1ccccc1CNn1nnnc1N	0	-5	7	101	+
CCO[C@@H]1OC(C(=O)NCc2ccccc2)=C[C@H](C2CC2)[C@H]1CCCO	4	-1	3	100	i
NC(=O)c1nsc(C(=O)N(Cc2ccco2)C(C(=O)NCc2ccc(F)cc2)c2ccc(O)cc2)c1N (centres undefined)	-1	1	54*	110	i
Cc1nn(CC(=O)N2CCN(c3ccccc3)CC2)c(C)c1[N+](=O)[O-]	0	-1	1	95	+
O=C(C(O)c1ccc(Br)cc1)N1CCC(Nc2ccc3[nH]ncc3c2)CC1 (centres undefined)	111*	.	3	99	i
CC(=O)c1cccc(S(=O)(=O)N2CCC(C(=O)O)(c3ccccc3)CC2)c1	2	2	-1	106	?
Cc1nc2c(C(=O)NCc3cccs3)cnn2c(C)c1Cc1ccccc1	.	-2	.	.	.
ClCC(CNCc1ccccc1)c1ccccc1 (centres undefined)	0	.	-2	99	i
COC(=O)NNC(=O)CCCOc1ccc(Cl)cc1Cl	-1	0	6	102	i
COC(=O)c1c(NC(=O)CSc2nnnn2-c2ccccc2)sc2c1CCC(C)C2 (centres undefined)	0	-2	-5	101	i
Cc1ccccc1NS(=O)(=O)c1ccc(F)cc1	3	0	0	97	i
COc1ccccc1CNC(=O)c1ccc(-c2ccccc2C(F)(F)F)o1	-1	-6	-14	98	i
O=C(O)c1nn(CCOc2ccccc2F)c(=O)c2ccccc12	0	0	54*	85	i
O=C(NNC(=S)NC(=O)c1cccc([N+](=O)[O-])c1)c1ccc(Br)cc1	0	-3	56*	93	.
SMILES	hiPSC survival	beta cell repl	H9c2 protect	ABCB6 inh MLPCN	Myeloid diff 2
Cc1cc(C)nc(N2CCN(C(=O)CCC(=O)Nc3nnc(CC(C)C)s3)CC2)n1	0	-3	8	104	i
Cc1cccc(CSc2nc3nc(C)cc(C)n3n2)c1	1	-4	-1	458	+
C/C(=N\Nc1ccc([N+](=O)[O-])cc1[N+](=O)[O-])c1cccnc1	0	2	-1	103	i
CC(C)=NNc1cnnc2ccc([N+](=O)[O-])cc12	0	.	56*	98	i
Cc1ccc([C@H]2C[C@H](O)[C@@H](n3cc(COC(=O)c4ccccc4)nn3)CN2Cc2cccs2)cc1	0	.	-6	96	i
CCc1c(C)nc(SCC(=O)Nc2ccc(Br)cc2)[nH]c1=O	0	-1	-6	101	i
O=C(O)/C=C/c1ccc2ccccc2n1	-2	2	14	101	i
CCCC(=O)Nc1nnc(SCC)s1	0	0	20	108	i
Cc1cc(C)c(C(=O)/C=C/c2ccco2)c(=O)[nH]1	0	-1	5	442	+
O=C(COc1ccc([N+](=O)[O-])cc1)Nc1nc(-c2ccccn2)cs1	0	-5	71*	99	i
CC(C)(O)CC[C@@H](O)[C@](C)(O)[C@H]1CC[C@@]2(O)C3=CC(=O)[C@@H]4C[C@@H](O)[C@@H](O)C[C@]4(C)[C@H]3CC[C@]12C	0	5	3	100	i
O=C(NCC1CCCO1)C1CCCN(S(=O)(=O)c2cccc3nsnc23)C1 (centres undefined)	0	-2	2	102	i
O=C(NCC(c1ccco1)N1CCOCC1)c1ccc(F)c(F)c1 (centres undefined)	0	-1	10	98	i
Cc1ccc(S(=O)(=O)NC2=C(N3CCN(Cc4ccccc4)CC3)C(=O)c3ccccc3C2=O)cc1	-1	0	-9	89	+
Cc1[nH]nc2c1C(c1ccc(OC(=O)c3ccco3)cc1)C(C#N)=C(N)O2 (centres undefined)	-1	-1	-1	100	i
CC(C)(C)OC(=O)NCCCCCNC(=O)c1[nH]cnc1C(=O)N[C@@H](CCCCNC(=O)OC(C)(C)C)C(=O)OC(C)(C)C	-5	-7	5	67*	?
C=CCc1ccc(OCCCOc2ccc(C(=O)O)cc2)c(OC)c1	-1	-3	-12	99	i
CCOc1cccc(/C=N/NC(=S)Nc2cc(S(=O)(=O)N3CCOCC3)ccc2N2CCOCC2)c1O	-2	-6	54*	100	i
Cc1[nH]c(-c2ccccn2)nc(=S)c1Cl	2	-4	59*	103	i
O=C(NCc1nnnn1-c1ccc(F)cc1)C1CC(=O)N(c2ccc(F)cc2)C1 (centres undefined)	-1	3	-5	98	i
O=C(O)CCCCCN1C(=O)/C(=C\c2ccc(-c3ccc(Cl)cc3)o2)SC1=S	0	-6	-4	143	+
O=C(CNC(=O)c1ccc2c(c1)OCCO2)N/N=C/c1ccc(O)cc1O	-1	-4	72*	99	i

Screening results from PubChem BioAssay.
